# Experimental data published in the OligoGym collection.
# Biological target: PKLR
# Assay: pooled miR-30 sensor sort-seq; sequence = guide strand
# Conditions: shRNA
# Further: reference of the scale not given here.
row,Sequence,sensor-assay potency score (higher = more potent)
1,TGTGGCACAGACAACAGGCTTG,-0.0127
2,TCGTGGTTCTCAATTTTGCTGA,-0.424
3,TCGCTTGTCTCTGCCCTCGTTG,-1.2
4,TTGATCATCTCCTTGAGGCGCT,1.07
5,TCAATTTTGCTGATGATCTTGA,0.666
6,AATCATCATCTTCTGAGCCAGG,-0.988
7,TAATTGGACACAGACTTTCAGG,-0.61
8,TTGCTGATGATCTTGATGCCGT,-0.495
9,TAGATGACAGTTATAGTCTCAG,-0.0862

# Biological target: PLA2G4A
# Assay: as above
# Conditions: shRNA
row,Sequence,sensor-assay potency score (higher = more potent)
1,TATCACATCAATGTTGTTCAGA,0.0915
2,TTCTTCATTAATCTCCTCTGGC,-0.109
3,TAAAGCTGAATCACTCACCAAG,-0.42
4,TACAAGGTTGACATATACCAGG,-0.86
5,TGATTCATCATCACTGTCCGAG,0.0963
6,TTTGATAGTCACTTCCAGCATC,-0.254
7,TATCTTTTAACTTTCTGTGGTG,-0.296
8,TAGTCAGTGAATAACATTCATA,-0.999
9,TTTGCTTCCAAATAAGTCGGGA,0.33
10,TAGTTCTTCATTAATCTCCTCT,0.214
11,TTGTCTGAAAGTCTTCTCCTGA,0.182
12,TTTAAAGACATAGCACTCCTTC,-0.0879
